AC50 and outcome data for 19 compounds are collected here from PubChem BioAssay (EPA / NIEHS).

Inconclusive results are not listed. Activity calls are given as the source filed them. The calls were made as follows, unless noted: active = hit-call score of the fitted dose curve at least 0.9, where 1 is the maximum; inconclusive = response in the unintended direction; inactive = score below 0.9.

A word on the AC50: it is the concentration giving half of the maximal activity seen.

Read-out in experiment [1]: Cytochrome P450 2B6 (Homo sapiens) (UniProt P20813)
Put plainly: CLD_CYP2B6_48hr: CellzDirect (CLD) Gene Expression Assay for xenobiotic metabolism (CYP2B6) at 48 hours (AID 2283699).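 Also: actives raise transcript level above DMSO so potency reflects induction.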 In short, it runs like this: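 CYP2B6 transcript induction, read by quantitative nuclease protection (S1 digestion, chemiluminescent detection) 48 h after dosing, is fitted upward against 0.2% DMSO. Cultured human liver primary cells, two donor preparations, received fresh chemical daily over multiple concentrations.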

Read-out in experiment [2]: Cytochrome P450 2C9 (Homo sapiens) (UniProt P11712)
Put plainly: CLD_CYP2C9_48hr: CellzDirect (CLD) Gene Expression Assay for xenobiotic metabolism (CYP2C9) at 48 hours (AID 2283701; active = hit-call score of the fitted dose curve at least 0.9, where 1 is the maximum; inactive = score below 0.9). In short, it runs like this:
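mRNA level measured by quantitative nuclease protection (S1 digestion, chemiluminescent detection) in lysates of human primary hepatocytes exposed 48 h with daily re-dosing. Induction fitted positively versus 0.2% DMSO; morphology-based cytotoxicity flagged yes/no.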

Read-out in experiment [3]: xenobiotic metabolism (CYP1A2), CYP1A2 (gene 1544)
Put plainly: CLD_CYP1A2_48hr: CellzDirect (CLD) Gene Expression Assay for xenobiotic metabolism (CYP1A2) at 48 hours (AID 2283703). In short, it runs like this:
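Cytotoxicity was flagged yes/no from morphology, while CYP1A2 transcript induction was detected by qNPA chemiluminescence after a 48-hour exposure. Human primary hepatocyte cultures from separate donors received fresh dosing solutions daily over two days, with 0.2% DMSO as vehicle and baseline.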

Read-out in experiment [4]: xenobiotic metabolism (CYP1A1), CYP1A1 (gene 1543)
Put plainly: CLD_CYP1A1_48hr: CellzDirect (CLD) Gene Expression Assay for xenobiotic metabolism (CYP1A1) at 48 hours (AID 2283705). In short, it runs like this:
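CYP1A1 transcript measured by quantitative nuclease protection (chemiluminescent) 48 h after two daily treatments of human hepatocyte cultures, versus 0.2% DMSO. Morphology-based cytotoxicity flags accompany data; two donor preparations used.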

Read-out in experiment [5]: sulfotransferase (SULT2A), SULT2A1 (gene 6822)
Put plainly: CLD_SULT2A_48hr: CellzDirect (CLD) Gene Expression Assay for sulfotransferase (SULT2A) at 48 hours (AID 2283710).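 Also: hits raise SULT2A1 transcript above the 0.2% DMSO vehicle baseline.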 In short, it runs like this: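 SULT2A1 transcript measured by qNPA chemiluminescence in human primary hepatocyte cultures after 48 h, with fresh dosing solutions on two consecutive days; gain-of-signal fitting against 0.2% DMSO vehicle; cytotoxicity annotated from phase-contrast morphology.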

Experiment [6] in a line: STM_H9_OrnithineISnorm_perc: Stemina devTOX quickPredict H9 human embryonic stem cell (hESC)-based Assay for Ornithine (ORN) Metabolite Biomarker, Normalized (AID 2283712; active = hit-call score of the fitted dose curve at least 0.9, where 1 is the maximum; inactive = score below 0.9;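 also: ornithine released into spent medium during last day measured by mass spectrometry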). In short, it runs like this: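 UPLC-HRMS readout: endogenous ornithine EIC area / 13C-ORN internal standard, then % of 0.1% DMSO median. H9 hESCs (pluripotent), 72h exposure, re-dosed with fresh media q24h; last 24-h spent media, deproteinized in 40% acetonitrile.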

A short description of experiment [7]: STM_H9_CystineISnorm_perc: Stemina devTOX quickPredict H9 human embryonic stem cell (hESC)-based Assay for Cystine (CYSS) Metabolite Biomarker, Normalized (AID 2283713; active = hit-call score of the fitted dose curve at least 0.9, where 1 is the maximum; inactive = score below 0.9). In short, it runs like this:
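UPLC-HRMS read-out: endogenous cystine peak area in spent medium, normalized to isotope-labeled internal standard and to median of 0.1% DMSO controls. Pluripotent H9 cells, 72h exposure, daily medium/compound replenishment; medium from last 24h sampled.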

Experiment [8] can be described thus: CEETOX_H295R_MTT_cell_viability: Viability Assessment in the CeeTox HT-H295R MTT Assay (AID 2283718; active = hit-call score of the fitted dose curve at least 0.9, where 1 is the maximum; inactive = score below 0.9). In short, it runs like this: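 MTT reduction (0.5 mg/ml, 4 h at 37 C; absorbance at 570 and 650 nm) gave viability as background-corrected percent change versus controls. H295R cells had 48 h forskolin (10 uM) prestimulation, then 48 h chemical exposure at 0.1% DMSO.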

A short description of experiment [9]: Tanguay_ZF_120hpf_ActivityScore_legacy: (Legacy) Oregon State University Tanguay Lab 120 Hour Post-fertilization zebrafish Assay Score for Activity (AID 2283742).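 As to AC50: dechorionated Tropical 5D wild-type zebrafish embryos held singly per well.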 In short, it runs like this: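 Binary scoring of mortality and morphology by brightfield at 24 and 120 hpf, summarised into one activity score from 18 components relative to DMSO. Wild-type Tropical 5D zebrafish, chorion removed at 4 hpf, static exposure 6–120 hpf, 28 °C.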

Experiment [10] in a line: CLD_ACTIN_48hr: CellzDirect (CLD) Gene Expression Assay for Baseline Control (Actin) at 48 hours (AID 2283702). In short, it runs like this: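 Background-control actin mRNA read by qNPA chemiluminescence at 48 h. Human hepatocyte cultures from two donors received fresh multi-concentration chemical doses daily for two days; 0.2% DMSO served as vehicle baseline.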
Read-out in experiment [11]: Broad substrate specificity ATP-binding cassette transporter ABCG2 (Homo sapiens) (UniProt Q9UNQ0)
Kind of experiment: CLD_ABCG2_48hr: CellzDirect (CLD) Gene Expression Assay for ABC Transporter (ABCG2) at 48 hours (AID 2283704). In short, it runs like this: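 ABCG2 transcript measured at 48 h by quantitative nuclease protection (chemiluminescent) and fitted for increase relative to 0.2% DMSO. Hepatocyte cultures from separate donors got fresh compound daily over two days; morphology annotated cytotoxicity.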

Read-out in experiment [12]: glucuronosyltransferase (UGT1A1), UGT1A1 (gene 54658)
Kind of experiment: CLD_UGT1A1_48hr: CellzDirect (CLD) Gene Expression Assay for glucuronosyltransferase (UGT1A1) at 48 hours (AID 2283709).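 Also: actives increase expression relative to DMSO so potency refers to induction.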 In short, it runs like this:
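Quantitative nuclease protection assay (chemiluminescent) for UGT1A1 mRNA at 48 h in human hepatocyte cultures from two donors, redosed daily with fresh solutions. Induction fitted relative to 0.2% DMSO; phase-contrast morphology annotated cytotoxicity.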

A short description of experiment [13]: ArunA_CellTiter_hNC: Viability Assessment in the ArunA Biomedical's Oris Neural Crest (hNC) Cell Migration Assay (AID 2283752). In short, it runs like this: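 hNC cells (H9 ESC-derived), 60,000/well, Matrigel, LIF + bFGF medium; 16 h 37C attachment; 72 h compound in test medium; CellTiter Aqueous One read-out; loss-of-signal vs DMSO baseline.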
Experiment [14] can be described thus: ArunA_CellTiter_hNP: Viability Assessment in the ArunA Biomedical's Oris Neural Crest (hNC) Cell Migration Assay (AID 2283753). In short, it runs like this:
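Viability read with CellTiter 96 Aqueous One after 72 h chemical exposure of human hNP1 neuroprogenitors, which were plated on Matrigel in LIF/bFGF medium 16 h beforehand. Endpoint fitted in positive direction relative to DMSO.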

Experiment [15] can be described thus: ArunA_Migration_hNP: ArunA Biomedical's Oris Neuroprogenitor (hNP) Cell Migration Assay (AID 2283754). In short, it runs like this: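 Readout is calcein-AM fluorescence (ex494/em517) of cells migrating into the detection zone, relative to DMSO. hNP1 cells (H9-derived) grown on Matrigel behind stoppers 16 h, then stoppers pulled and chemical applied 72 h; cytochalasin D as control.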

Experiment [16] in a line: ArunA_Migration_hNC: ArunA Biomedical's Oris Neural Crest (hNC) Cell Migration Assay (AID 2283755). In short, it runs like this:
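Calcein-AM fluorescence (ex494 nm/em 517 nm) in the stopper-defined detection zone quantifies migration of hNC cells after 72 h chemical exposure; 60,000 cells/well plated on Matrigel with LIF and bFGF, 16 h pre-incubation. DMSO baseline.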

A short description of experiment [17]: ArunA_NOG_NucleusCount: ArunA Biomedical's Neurite Outgrowth (NOG) Assay for Nucleus Count (AID 2283756). In short, it runs like this:
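Viable neuron count, from Hoechst nuclei passing size and intensity gates, imaged at 20x on differentiated H9-derived human neurons. Exposure lasted 48 h from seeding; activity was scored relative to DMSO.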

Read-out in experiment [18]: alkyl and aryl transferase (GSTA2), GSTA2 (gene 2939)
Put plainly: CLD_GSTA2_48hr: CellzDirect (CLD) Gene Expression Assay for alkyl and aryl transferase (GSTA2) at 48 hours (AID 2283708).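 Also: active means mRNA induction above DMSO vehicle baseline.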 In short, it runs like this:
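GSTA2 mRNA quantified by qNPA chemiluminescence in human primary hepatocyte lysates after 48 h of daily fresh chemical dosing. Increases fitted against 0.2% DMSO vehicle baseline; cytotoxicity from morphology annotated yes/no.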

Chain of Broad substrate specificity ATP-binding cassette transporter ABCG2 (Homo sapiens) (Q9UNQ0 whole entry, looked up): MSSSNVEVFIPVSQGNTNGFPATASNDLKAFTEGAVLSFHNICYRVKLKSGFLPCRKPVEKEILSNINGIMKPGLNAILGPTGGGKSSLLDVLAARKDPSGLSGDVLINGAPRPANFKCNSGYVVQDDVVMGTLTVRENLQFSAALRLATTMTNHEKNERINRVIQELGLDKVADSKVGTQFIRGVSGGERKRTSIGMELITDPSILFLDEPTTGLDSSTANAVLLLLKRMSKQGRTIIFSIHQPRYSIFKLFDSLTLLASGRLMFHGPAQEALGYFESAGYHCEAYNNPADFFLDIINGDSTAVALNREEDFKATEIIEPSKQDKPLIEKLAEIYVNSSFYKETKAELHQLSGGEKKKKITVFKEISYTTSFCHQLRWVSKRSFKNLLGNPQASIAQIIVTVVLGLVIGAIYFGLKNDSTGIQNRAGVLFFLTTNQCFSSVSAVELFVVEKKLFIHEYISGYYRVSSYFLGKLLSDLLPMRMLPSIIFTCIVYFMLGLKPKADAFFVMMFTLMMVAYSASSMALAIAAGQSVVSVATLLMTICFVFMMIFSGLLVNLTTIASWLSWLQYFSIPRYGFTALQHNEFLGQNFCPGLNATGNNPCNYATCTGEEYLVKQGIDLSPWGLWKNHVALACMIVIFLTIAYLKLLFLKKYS

`CCNP(=S)(OC)O/C(C)=C/C(=O)OC(C)C` (stereo not given): the AC50 in [1] was 0.598 µM (active); in experiment [3], 1.99 µM (active); in experiment [4], 3.99 µM (active); in [6] it was 50 µM (active); in experiment [7] it was 75.5 µM (active). Further, the result in experiment [2], in experiment [5], in experiment [8] and in experiment [9] was inactive.
As for `Nc1c(Cl)c(F)nc(OCC(=O)O)c1Cl`, the call in experiment [1], in [2], in experiment [10], in experiment [3], in experiment [11] and in experiment [4] was inactive. The result in [9] was inactive.
On to `COCC(=O)N(c1c(C)cccc1C)C(C)C(=O)OC` (stereo not given), for which the AC50 in experiment [1] was 3.08 µM (active). The call in [2], in experiment [3], in experiment [4], in [12], in [8] and in experiment [9] was inactive.
Consider `CSC(=O)c1c(C(F)F)nc(C(F)(F)F)c(C(=O)SC)c1CC(C)C`, for which the AC50 is 0.416 µM (active) in [1], 6.64 µM (active) in experiment [3] and 20 µM (active) in [4]. Moreover, the call in [2], in [11] and in [9] was inactive.
In the case of `N#Cc1c[nH]cc1-c1cccc2c1OC(F)(F)O2`, the AC50 in [1] was 2.54 µM (active); in experiment [3] it was 2.37 µM (active); in [4] it was 31.8 µM (active); in experiment [6], 38.3 µM (active); in [7], 29.4 µM (active); in [9], 26.9 µM (active).
Regarding `COc1ccc(-c2ccccc2)cc1NNC(=O)OC(C)C`, the outcome in [1], in [10], in experiment [11], in experiment [4], in experiment [9] and in [13] was inactive. In addition, the compound was called inactive in [14], in [15], in experiment [16] and in experiment [17]. In addition, the AC50 was 0.127 µM (active) in [3], 42.1 µM (active) in experiment [6] and 30.5 µM (active) in [7].
On to `CN=C=S`, for which the call in [10], in experiment [11], in experiment [12] and in [9] was inactive.
With `Nc1c(Cl)c(Cl)nc(C(=O)O)c1Cl`, the outcome in [1], in experiment [10], in [4], in experiment [12] and in experiment [9] was inactive. Also, the AC50 in [3] is 5.16 µM (active).
Consider `CC(C)N1C(=O)c2ccccc2NS1(=O)=O`, for which the result in [10], in experiment [3], in experiment [4], in experiment [18] and in experiment [9] was inactive.
On to `CC(C)=CC1C(C(=O)OCc2coc(Cc3ccccc3)c2)C1(C)C` (stereo not given), for which the AC50 in [1] is 20 µM (active). The compound was called inactive in [3], in experiment [11] and in [9].
`COCc1cnc(C2=NC(C)(C(C)C)C(=O)N2)c(C(=O)O)c1` (stereo not given): the compound was classed as inactive in experiment [1], in [3], in experiment [4], in experiment [6], in [7] and in experiment [8]. In addition, the compound was classed as inactive in [9], in experiment [13], in experiment [14] and in [16].
On to `CC(C)C1(C)N=C(c2ncccc2C(=O)O)NC1=O` (stereo not given), for which the AC50 in experiment [1] is 0.000587 µM (active). Moreover, the result in experiment [6], in experiment [7], in experiment [9], in experiment [13], in experiment [14] and in experiment [15] was inactive. In addition, the call in experiment [16] and in [17] was inactive.
For the compound `CN/C(=N\[N+](=O)[O-])NCc1cnc(Cl)s1`, the call in experiment [8] and in experiment [9] was inactive.
Regarding `CCSC(=O)N1CCCCCC1`, the AC50 in [1] was 0.378 µM (active). In addition, the call in [10], in [11], in experiment [4], in experiment [8] and in [9] was inactive.
Regarding `CC(C)Nc1nc(Cl)nc(NC(C)C)n1`, the AC50 is 3.11 µM (active) in [1]; 2.76 µM (active) in [3]; 5.88 µM (active) in experiment [12]; 0.0393 µM (active) in experiment [6]; 5.93 µM (active) in experiment [7]. Also, the outcome in experiment [4], in experiment [8] and in [9] was inactive.
Consider `C=C(C)CN(CC)c1c([N+](=O)[O-])cc(C(F)(F)F)cc1[N+](=O)[O-]`, for which the call in experiment [1], in [10], in experiment [3], in [11], in experiment [4] and in experiment [5] was inactive. Also, in experiment [9], the compound was classed as inactive.
Regarding `O=C1C2CC=CCC2C(=O)N1SC(Cl)(Cl)Cl` (stereo not given), the result in experiment [1], in experiment [11], in experiment [4], in experiment [5], in [6] and in experiment [7] was inactive. In [8], the result was inactive. For the same compound, in experiment [9], the AC50 is 43.5 µM (active).
As for `COC(=O)N(C(=O)N1CO[C@@]2(C(=O)OC)Cc3cc(Cl)ccc3C2=N1)c1ccc(OC(F)(F)F)cc1`, the AC50 in experiment [1] is 0.505 µM (active); in [3] it was 4.25 µM (active); in experiment [4] it was 2.72 µM (active). Also, the call in [12], in experiment [5] and in [9] was inactive.
Consider `CNC(=O)Oc1cccc2ccccc12`, for which the AC50 in experiment [1] is 4.42 µM (active); in experiment [3], 3.23 µM (active); in experiment [4], 3.57 µM (active); in experiment [7] it was 2.87 µM (active). Further, the result in [6], in experiment [8] and in experiment [9] was inactive.
